According to PubChem BioAssay (EPA / NIEHS):
Records with an inconclusive call do not appear. Activity calls are given as the source filed them. The calls were made as follows, unless noted: active = hit-call score of the fitted dose curve at least 0.9, where 1 is the maximum; inconclusive = response in the unintended direction; inactive = score below 0.9.

Columns and labels:
[1] = CCTE_Padilla_ZF_144hpf_TERATOSCORE: (Legacy) CCTE's 144 Hour Post-fertilization zebrafish Assay Teratoscore, Padilla Lab (AID 2283679; active = hit-call score of the fitted dose curve at least 0.9, where 1 is the maximum; inactive = score below 0.9;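 as to AC50: zebrafish embryos with chorions exposed by immersion from 6-8 hpf to 5 dpf with daily renewal; teratogenicity score from eye scoring of death hatching and malformations at 144 hpf; higher score means more developmental defects relative to DMSO baseline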)
How it was run: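 Larvae scored by eye at 144 hpf for death, hatching and malformations after a day in clean Hanks'. Before that, daily-renewed exposure at 80 uM (0.4% DMSO, 26C) from roughly 6-8 hpf through 5 dpf, 4 embryos per chemical.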

[2] = read-out: Cytochrome P450 3A4 (Homo sapiens) (UniProt P08684); assay: CLD_CYP3A4_6hr: CellzDirect (CLD) Gene Expression Assay for xenobiotic metabolism (CYP3A4) at 6 hours (AID 2283680)
How it was run: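 Primary human hepatocytes (two donor preparations) dosed; CYP3A4 mRNA harvested at 6 h and quantified by qNPA chemiluminescence. Gain of signal fitted against 0.2% DMSO vehicle; cytotoxicity flagged by phase-contrast morphology.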

[3] = read-out: Glyceraldehyde-3-phosphate dehydrogenase (Homo sapiens) (UniProt P04406); assay: CLD_GAPDH_6hr: CellzDirect (CLD) Gene Expression Assay for Baseline Control (Glyceraldehyde 3-phosphate dehydrogenase) at 6 hours (AID 2283681);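 also: active means increased signal relative to DMSO vehicle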
How it was run: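 Primary human hepatocytes from two donor preparations, dosed at multiple concentrations with 0.2% DMSO vehicle; GAPDH mRNA measured 6 h after dosing by chemiluminescent quantitative nuclease protection assay (qNPA) on denatured lysates. Serves as background control; cytotoxicity annotated by morphology.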

[4] = read-out: HMG-CoA synthase (HMGCS2), HMGCS2 (gene 3158); assay: CLD_HMGCS2_6hr: CellzDirect (CLD) Gene Expression Assay for HMG-CoA synthase (HMGCS2) at 6 hours (AID 2283682);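 also: actives raise HMGCS2 transcript above the 0.2% DMSO vehicle baseline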
How it was run: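 Primary human hepatocytes dosed daily with fresh chemical, 0.2% DMSO vehicle; HMGCS2 mRNA measured at 6 h by qNPA chemiluminescence. Gain of signal fitted against DMSO; cytotoxicity flagged from phase-contrast morphology.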

[5] = read-out: xenobiotic metabolism (CYP1A2), CYP1A2 (gene 1544); assay: CLD_CYP1A2_24hr: CellzDirect (CLD) Gene Expression Assay for xenobiotic metabolism (CYP1A2) at 24 hours (AID 2283683)
How it was run: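 Primary human hepatocytes from two donor preparations dosed daily with multiple concentrations of chemical, 0.2% DMSO vehicle. CYP1A2 mRNA at 24 h quantified by qNPA chemiluminescence; gain of signal analyzed relative to DMSO. Cytotoxicity flagged by phase-contrast morphology.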

[6] = read-out: Broad substrate specificity ATP-binding cassette transporter ABCG2 (Homo sapiens) (UniProt Q9UNQ0); assay: CLD_ABCG2_24hr: CellzDirect (CLD) Gene Expression Assay for ABC Transporter (ABCG2) at 24 hours (AID 2283685);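 as to AC50: AC50 is for induction meaning signal gain over DMSO vehicle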
How it was run: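 Primary human hepatocytes were dosed daily with ToxCast chemicals at multiple concentrations (vehicle 0.2% DMSO). ABCG2 mRNA was measured at 24 h by qNPA chemiluminescence; induction was scored as gain of signal versus DMSO.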

[7] = read-out: Cytochrome P450 3A4 (Homo sapiens) (UniProt P08684); assay: CLD_CYP3A4_24hr: CellzDirect (CLD) Gene Expression Assay for xenobiotic metabolism (CYP3A4) at 24 hours (AID 2283689)
How it was run: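 Primary human hepatocytes from two donors dosed daily with fresh compound for two days, 0.2% DMSO vehicle. CYP3A4 mRNA at 24 hr by qNPA chemiluminescence; gain-of-signal fit versus DMSO, cytotoxicity flagged by morphology.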

[8] = read-out: Glyceraldehyde-3-phosphate dehydrogenase (Homo sapiens) (UniProt P04406); assay: CLD_GAPDH_24hr: CellzDirect (CLD) Gene Expression Assay for Baseline Control (Glyceraldehyde 3-phosphate dehydrogenase) at 24 hours (AID 2283692)
How it was run: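 Primary human hepatocytes (two donor preparations) dosed daily for two days, 0.2% DMSO vehicle; GAPDH mRNA measured at 24 h by qNPA chemiluminescence as a background control, gain-of-signal fitted against DMSO.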

[9] = read-out: sulfotransferase (SULT2A), SULT2A1 (gene 6822); assay: CLD_SULT2A_24hr: CellzDirect (CLD) Gene Expression Assay for sulfotransferase (SULT2A) at 24 hours (AID 2283694);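 as to AC50: potency for increased SULT2A1 mRNA level as induction over DMSO baseline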
How it was run: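 Primary human hepatocytes from two donor preparations were dosed daily with fresh solutions, vehicle 0.2% DMSO. At 24 h, lysates went to quantitative nuclease protection (qNPA) with S1 digestion and chemiluminescent readout. Cytotoxicity was annotated from phase-contrast morphology.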

[10] = read-out: glucuronosyltransferase (UGT1A1), UGT1A1 (gene 54658); assay: CLD_UGT1A1_24hr: CellzDirect (CLD) Gene Expression Assay for glucuronosyltransferase (UGT1A1) at 24 hours (AID 2283696)
How it was run: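 Primary human hepatocytes from two donor preparations were dosed (0.2% DMSO vehicle) and harvested at 24 h; UGT1A1 mRNA induction was quantified by chemiluminescent qNPA, fitted as gain relative to DMSO.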

[11] = read-out: ABC Transporter (ABCB11), ABCB11 (gene 8647); assay: CLD_ABCB11_6hr: CellzDirect (CLD) Gene Expression Assay for ABC Transporter (ABCB11) at 6 hours (AID 2283675);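 also: hits raise ABCB11 mRNA level so AC50 marks induction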
How it was run: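 Human primary hepatocytes (two donor preparations) given fresh chemical daily at multiple concentrations, vehicle 0.2% DMSO. ABCB11 mRNA induction measured 6 h after dosing by qNPA chemiluminescence versus DMSO; cytotoxicity annotated from morphology.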

[12] = read-out: Cytochrome P450 2C19 (Homo sapiens) (UniProt P33261); assay: CLD_CYP2C19_6hr: CellzDirect (CLD) Gene Expression Assay for xenobiotic metabolism (CYP2C19) at 6 hours (AID 2283678)
How it was run: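 Primary human hepatocytes from two donor preparations were dosed daily, with 0.2% DMSO as vehicle, and harvested 6 h after dosing. CYP2C19 mRNA induction was measured by qNPA chemiluminescence and fitted as gain of signal against DMSO.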

[13] = read-out: Cytochrome P450 2C9 (Homo sapiens) (UniProt P11712); assay: CLD_CYP2C9_24hr: CellzDirect (CLD) Gene Expression Assay for xenobiotic metabolism (CYP2C9) at 24 hours (AID 2283688)
How it was run: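 Primary human hepatocytes from two donor preparations, dosed daily for two days at multiple concentrations; vehicle 0.2% DMSO. CYP2C9 mRNA induction at 24 h measured by qNPA chemiluminescence relative to DMSO; cytotoxicity annotated from morphology.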

[14] = read-out: Cytochrome P450 2C19 (Homo sapiens) (UniProt P33261); assay: CLD_CYP2C19_24hr: CellzDirect (CLD) Gene Expression Assay for xenobiotic metabolism (CYP2C19) at 24 hours (AID 2283687);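 also: activity means mRNA induction above DMSO vehicle baseline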
How it was run: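 Primary human hepatocytes (two donor preparations) dosed daily with fresh test chemical in 0.2% DMSO vehicle; CYP2C19 mRNA induction measured at 24 h by quantitative nuclease protection assay with chemiluminescence, fitted for gain of signal versus DMSO.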

[15] = read-out: ABC Transporter (ABCB1), ABCB1 (gene 5243); assay: CLD_ABCB1_24hr: CellzDirect (CLD) Gene Expression Assay for ABC Transporter (ABCB1) at 24 hours (AID 2283684)
How it was run: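 Primary human hepatocytes, two donor preparations, dosed daily with fresh solutions; vehicle 0.2% DMSO; harvested at 24 h. ABCB1 mRNA measured by quantitative nuclease protection assay (chemiluminescence); morphology-based cytotoxicity annotated.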

[16] = read-out: ABC Transporter (ABCB1), ABCB1 (gene 5243); assay: CLD_ABCB1_48hr: CellzDirect (CLD) Gene Expression Assay for ABC Transporter (ABCB1) at 48 hours (AID 2283695)
How it was run: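 Primary human hepatocytes from two donor preparations dosed daily on two consecutive days with 0.2% DMSO vehicle. Harvest at 48 h. ABCB1 mRNA quantified by qNPA with chemiluminescence and fitted for gain of signal versus DMSO.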

[17] = read-out: Cytochrome P450 2B6 (Homo sapiens) (UniProt P20813); assay: CLD_CYP2B6_24hr: CellzDirect (CLD) Gene Expression Assay for xenobiotic metabolism (CYP2B6) at 24 hours (AID 2283686)
How it was run: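 Primary human hepatocytes dosed daily for two days with fresh solutions, harvested at 24 hours; mRNA induction quantified by qNPA chemiluminescence, gain of signal vs 0.2% DMSO vehicle. Cytotoxicity annotated from phase-contrast morphology.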

[18] = read-out: Cytochrome P450 2B6 (Homo sapiens) (UniProt P20813); assay: CLD_CYP2B6_6hr: CellzDirect (CLD) Gene Expression Assay for xenobiotic metabolism (CYP2B6) at 6 hours (AID 2283677);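 also: actives raise CYP2B6 transcript above DMSO baseline so AC50 marks an inducer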
How it was run: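 Primary human hepatocytes dosed with chemicals at multiple concentrations, vehicle 0.2% DMSO; CYP2B6 mRNA induction measured 6 h after dosing by quantitative nuclease protection assay with chemiluminescence, gain of signal fitted relative to DMSO.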

Measured: AC50

Cytochrome P450 2C19 (Homo sapiens), sequence (P33261 whole entry, looked up): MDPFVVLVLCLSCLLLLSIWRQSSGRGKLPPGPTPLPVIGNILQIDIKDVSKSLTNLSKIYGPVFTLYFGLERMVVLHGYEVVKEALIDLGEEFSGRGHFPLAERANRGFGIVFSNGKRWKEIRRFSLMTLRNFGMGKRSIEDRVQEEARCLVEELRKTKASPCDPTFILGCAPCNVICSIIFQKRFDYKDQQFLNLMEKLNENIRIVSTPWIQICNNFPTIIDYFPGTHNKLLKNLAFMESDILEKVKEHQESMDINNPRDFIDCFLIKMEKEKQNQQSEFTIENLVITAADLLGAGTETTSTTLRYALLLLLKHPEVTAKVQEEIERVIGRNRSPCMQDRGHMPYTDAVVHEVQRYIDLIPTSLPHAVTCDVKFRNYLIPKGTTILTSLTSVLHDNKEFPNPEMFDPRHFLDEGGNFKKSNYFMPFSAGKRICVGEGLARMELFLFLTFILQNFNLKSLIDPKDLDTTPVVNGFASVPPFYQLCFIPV
Glyceraldehyde-3-phosphate dehydrogenase (Homo sapiens), sequence (P04406 whole entry, looked up): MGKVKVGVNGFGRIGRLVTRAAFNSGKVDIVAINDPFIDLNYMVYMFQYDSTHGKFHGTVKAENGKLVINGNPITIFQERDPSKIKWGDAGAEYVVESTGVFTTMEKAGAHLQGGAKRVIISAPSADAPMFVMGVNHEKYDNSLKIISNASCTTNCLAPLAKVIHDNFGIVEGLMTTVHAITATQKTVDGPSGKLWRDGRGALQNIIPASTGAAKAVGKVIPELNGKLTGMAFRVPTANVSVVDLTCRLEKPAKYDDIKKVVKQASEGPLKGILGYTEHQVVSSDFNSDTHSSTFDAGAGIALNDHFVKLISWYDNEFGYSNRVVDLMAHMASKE
Cytochrome P450 3A4 (Homo sapiens), sequence (P08684 whole entry, looked up): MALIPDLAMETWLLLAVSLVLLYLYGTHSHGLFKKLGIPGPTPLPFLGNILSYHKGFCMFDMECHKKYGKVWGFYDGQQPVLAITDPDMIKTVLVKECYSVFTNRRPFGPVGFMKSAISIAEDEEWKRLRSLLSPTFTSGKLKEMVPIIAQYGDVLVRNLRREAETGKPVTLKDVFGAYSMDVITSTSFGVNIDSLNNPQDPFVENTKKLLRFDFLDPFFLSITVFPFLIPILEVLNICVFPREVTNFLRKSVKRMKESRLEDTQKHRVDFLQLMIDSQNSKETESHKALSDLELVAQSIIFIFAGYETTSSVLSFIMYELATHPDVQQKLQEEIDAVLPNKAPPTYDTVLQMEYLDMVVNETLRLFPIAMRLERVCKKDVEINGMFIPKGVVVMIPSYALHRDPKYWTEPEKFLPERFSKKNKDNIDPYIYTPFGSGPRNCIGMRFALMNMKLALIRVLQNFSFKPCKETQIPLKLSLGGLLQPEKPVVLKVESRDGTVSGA
Broad substrate specificity ATP-binding cassette transporter ABCG2 (Homo sapiens), sequence (Q9UNQ0 whole entry, looked up): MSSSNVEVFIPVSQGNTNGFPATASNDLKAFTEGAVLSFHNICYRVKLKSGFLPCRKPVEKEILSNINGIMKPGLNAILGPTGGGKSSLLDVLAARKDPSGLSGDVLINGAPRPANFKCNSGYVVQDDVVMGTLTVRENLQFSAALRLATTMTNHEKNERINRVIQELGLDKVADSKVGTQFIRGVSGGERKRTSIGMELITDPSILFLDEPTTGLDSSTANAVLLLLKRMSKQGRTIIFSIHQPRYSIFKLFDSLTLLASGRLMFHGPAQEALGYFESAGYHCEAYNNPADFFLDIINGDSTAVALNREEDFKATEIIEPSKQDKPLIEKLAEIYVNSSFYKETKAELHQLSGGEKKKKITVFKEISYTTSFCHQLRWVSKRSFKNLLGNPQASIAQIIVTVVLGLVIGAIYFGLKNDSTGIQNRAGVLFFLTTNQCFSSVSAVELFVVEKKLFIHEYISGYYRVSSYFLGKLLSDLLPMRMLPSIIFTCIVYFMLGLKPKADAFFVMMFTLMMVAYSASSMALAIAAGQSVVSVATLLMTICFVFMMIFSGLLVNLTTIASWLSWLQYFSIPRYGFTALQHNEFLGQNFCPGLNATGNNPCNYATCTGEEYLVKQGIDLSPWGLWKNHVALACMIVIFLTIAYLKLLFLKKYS

CSc1nnc(C(C)(C)C)c(=O)n1N
active: [5] 20 µM | [7] 4.88 µM
inactive: [1] | [2] | [3] | [4] | [6] | [8] | [9] | [10]

COP(=O)(OC)C(O)C(Cl)(Cl)Cl (stereo not drawn)
inactive: [11] | [3] | [6]
active: [1] 168 µM

CCCOc1nn(C(=O)NS(=O)(=O)c2ccccc2C(=O)OC)c(=O)n1C
inactive: [12] | [1] | [3] | [4] | [13] | [8] | [9] | [10]

CCCCOC(=O)[C@@H](C)Oc1ccc(Oc2ccc(C#N)cc2F)cc1
inactive: [12] | [2] | [3] | [4] | [14] | [8] | [9] | [10]
active: [1] 2.1 µM

CCOC(=O)COc1cc(-c2nn(C)c(OC(F)F)c2Cl)c(F)cc1Cl
active: [1] 0.201 µM | [2] 3.97 µM | [7] 20 µM
not listed: [4] | [6] | [8] | [12] | [17] | [18]
inactive: all other assays above

CN(C)C(=O)Nc1cccc(C(F)(F)F)c1
active: [5] 3.66 µM | [17] 4.64 µM
inactive: [12] | [1] | [2] | [4] | [6] | [13] | [10]

C=C(C)[C@H]1Cc2c(ccc3c2O[C@@H]2COc4cc(OC)c(OC)cc4[C@@H]2C3=O)O1
active: [1] 0.000155 µM | [6] 6.65 µM | [9] 3.88 µM
inactive: [11] | [3] | [4] | [13] | [7]

CSc1nc(NC(C)C)nc(NC(C)C)n1
inactive: [12] | [2] | [3] | [13] | [9] | [10]
active: [1] 132 µM | [5] 2.63 µM | [17] 2.99 µM

COc1ccc(C(=CC(=O)N2CCOCC2)c2ccc(Cl)cc2)cc1OC
inactive: [6] | [13] | [8] | [9] | [10]
active: [18] 4.1 µM | [1] 23.6 µM | [2] 2.29 µM | [7] 2.09 µM

CC(=NC#N)N(C)Cc1ccc(Cl)nc1
inactive: [12] | [1] | [2] | [3] | [15] | [6] | [13] | [7] | [9] | [10]
